Measured values published in PubChem BioAssay.
For some assays here: Results with a measured potency or affinity are listed apart. Activity calls are given as the source filed them. Unless noted, no rule for the calls is given here.

Legend:
[1] = antimalarial activity against Dd2 strain (AID 2302;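 active = growth inhibition above 50% at the single 2 µM test dose, taken to imply half-maximal potency below 2 µM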;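 also: 0% = DMSO untreated growth and 100% = chloroquine plus artemisinin killed control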); conditions: P. falciparum Dd2 in RBCs, LDH growth readout, 72 h; at 2 µM; active compounds read high
[2] = HepG2 cytotoxicity, primary screen, cytotoxicity control for P. falciparum antimalarial project, cell-based, ATP luminescence (AID 2303;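 active = inhibition above 50%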;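 also: 0% = DMSO wells and 100% = digitonin-killed cells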); conditions: HepG2 viability, 24-48 h, at 10 µM, active compounds read high
[3] = target: L-lactate dehydrogenase (Plasmodium falciparum (isolate CDC / Honduras)) (UniProt Q27743); experiment: PfLDH activity inhibition – cell lysate, 3D7 strain, counter-screen for P. falciparum growth inhibition project (AID 2304);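 also: 0% = vehicle and 100% = reference inhibitor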; conditions: P. falciparum 3D7 crude extract, LDH APAD/NBT absorbance; at 2 µM; active compounds read high
[4] = inhibition of 3D7 malaria parasite growth – strain 3D7 (AID 2306);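 also: 0% = DMSO wells and 100% = chloroquine plus artemisinin control wells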; conditions: P. falciparum 3D7 erythrocytic growth, LDH absorbance, 72 h; at 2 µM; active compounds read high
[5] = target: Calcium-dependent protein kinase 1 (Plasmodium falciparum (isolate 3D7)) (UniProt P62344); experiment: PfCDPK1 kinase inhibitors, biochemical, TCAMS library (AID 1159585; cut-off not given, nearly all actives have IC50 up to about 0.98 µM;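 also: inhibitors leave more ATP so luminescence rises with inhibition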); conditions: recombinant PfCDPK1, Kinase-Glo ATP depletion luminescence
[6] = target: Plasmodium falciparum protein kinase 6 (PK6, PF3D7_1337100) (UniProt Q8IDW1); experiment: PfPK6 kinase inhibitors, biochemical, TCAMS library (AID 1159586); conditions: recombinant PfPK6, Kinase-Glo ATP depletion luminescence
[7] = target: Protein kinase 7 (PK7), Plasmodium falciparum 3D7 (PF3D7_0213400) (UniProt Q7YTF7); experiment: inhibition of Plasmodium PK7 catalytic activity – biochemical, TCAMS antimalarial set, Kinase-Glo luminescence (AID 1159587); conditions: recombinant PfPK7, Kinase-Glo ATP depletion luminescence
[8] = target: Calcium-dependent protein kinase 4 (Plasmodium falciparum (isolate 3D7)) (UniProt Q8IBS5); experiment: PfCDPK4 kinase inhibitors, biochemical, TCAMS library (AID 1159588; cut-off not given, nearly all actives have IC50 up to about 0.91 µM); conditions: recombinant PfCDPK4, Kinase-Glo ATP depletion luminescence
Chain of Calcium-dependent protein kinase 4 (Plasmodium falciparum (isolate 3D7)) (Q8IBS5 whole entry, looked up): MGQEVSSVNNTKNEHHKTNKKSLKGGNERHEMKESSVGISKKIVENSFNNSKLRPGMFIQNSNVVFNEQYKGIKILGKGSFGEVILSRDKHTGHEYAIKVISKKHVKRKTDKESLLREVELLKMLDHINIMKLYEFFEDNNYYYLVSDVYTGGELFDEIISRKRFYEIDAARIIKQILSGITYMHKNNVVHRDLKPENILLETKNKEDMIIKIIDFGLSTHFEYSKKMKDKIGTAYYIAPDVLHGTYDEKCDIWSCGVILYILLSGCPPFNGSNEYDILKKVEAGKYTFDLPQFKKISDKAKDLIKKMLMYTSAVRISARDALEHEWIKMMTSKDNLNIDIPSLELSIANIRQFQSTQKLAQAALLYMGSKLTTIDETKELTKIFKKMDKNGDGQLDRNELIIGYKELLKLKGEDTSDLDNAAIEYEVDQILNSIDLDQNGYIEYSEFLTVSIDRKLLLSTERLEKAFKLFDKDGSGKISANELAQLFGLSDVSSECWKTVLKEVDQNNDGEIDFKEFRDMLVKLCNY

Chain of L-lactate dehydrogenase (Plasmodium falciparum (isolate CDC / Honduras)) (Q27743 whole entry, looked up): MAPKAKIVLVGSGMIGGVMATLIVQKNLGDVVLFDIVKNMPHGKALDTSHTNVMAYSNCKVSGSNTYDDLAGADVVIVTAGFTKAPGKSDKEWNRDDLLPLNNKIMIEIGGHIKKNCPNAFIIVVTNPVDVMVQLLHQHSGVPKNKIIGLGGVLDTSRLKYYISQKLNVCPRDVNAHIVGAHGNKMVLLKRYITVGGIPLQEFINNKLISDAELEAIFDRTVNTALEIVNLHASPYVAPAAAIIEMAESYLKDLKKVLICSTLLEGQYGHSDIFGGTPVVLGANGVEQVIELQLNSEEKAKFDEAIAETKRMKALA
Chain of Plasmodium falciparum protein kinase 6 (PK6, PF3D7_1337100) (Q8IDW1 1-305): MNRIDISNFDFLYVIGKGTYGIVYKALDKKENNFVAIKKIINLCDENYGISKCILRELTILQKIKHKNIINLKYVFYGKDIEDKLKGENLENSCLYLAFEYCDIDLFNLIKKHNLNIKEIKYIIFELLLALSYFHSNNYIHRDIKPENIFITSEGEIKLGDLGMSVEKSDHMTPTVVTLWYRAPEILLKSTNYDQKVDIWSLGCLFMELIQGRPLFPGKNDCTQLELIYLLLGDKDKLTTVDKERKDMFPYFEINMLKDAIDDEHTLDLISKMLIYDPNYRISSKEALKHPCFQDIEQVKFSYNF
Chain of Protein kinase 7 (PK7), Plasmodium falciparum 3D7 (PF3D7_0213400) (Q7YTF7 1-343): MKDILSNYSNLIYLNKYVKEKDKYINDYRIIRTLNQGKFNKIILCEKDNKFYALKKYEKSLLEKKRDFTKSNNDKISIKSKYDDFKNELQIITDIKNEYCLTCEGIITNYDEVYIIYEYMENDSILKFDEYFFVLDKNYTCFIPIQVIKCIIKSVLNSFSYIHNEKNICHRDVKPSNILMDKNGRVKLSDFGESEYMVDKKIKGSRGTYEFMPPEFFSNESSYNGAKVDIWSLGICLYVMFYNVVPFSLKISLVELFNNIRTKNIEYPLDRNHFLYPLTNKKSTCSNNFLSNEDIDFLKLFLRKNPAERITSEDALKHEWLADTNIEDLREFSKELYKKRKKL
Chain of Calcium-dependent protein kinase 1 (Plasmodium falciparum (isolate 3D7)) (P62344 whole entry, looked up): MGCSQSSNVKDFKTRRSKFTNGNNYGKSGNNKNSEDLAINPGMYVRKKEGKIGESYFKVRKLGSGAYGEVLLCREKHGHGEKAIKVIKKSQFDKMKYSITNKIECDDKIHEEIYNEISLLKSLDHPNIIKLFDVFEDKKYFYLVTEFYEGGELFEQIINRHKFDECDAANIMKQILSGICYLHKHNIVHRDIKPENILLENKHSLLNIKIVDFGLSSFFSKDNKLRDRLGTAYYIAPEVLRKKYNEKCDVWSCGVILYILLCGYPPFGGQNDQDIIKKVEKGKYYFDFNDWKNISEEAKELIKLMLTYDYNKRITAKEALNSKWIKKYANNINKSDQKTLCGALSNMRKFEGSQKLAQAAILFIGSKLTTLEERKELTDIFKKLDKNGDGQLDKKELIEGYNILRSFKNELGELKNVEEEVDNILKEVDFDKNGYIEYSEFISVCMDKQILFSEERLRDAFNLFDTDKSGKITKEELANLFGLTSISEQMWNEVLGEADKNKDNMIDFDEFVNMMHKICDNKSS

Q: Which growth inhibition [1] does the source give for O=c1cc(NC[C@@H]2CCC[C@@H]2NCc2ccc(Cl)c(Cl)c2)[nH]c2ccccc12 here?
A: Its growth inhibition is 75% (active).

Q: What about the inhibition [2] of the same compound?
A: The inhibition was 9% (inactive).

Q: And the inhibition [3]?
A: The inhibition was -1% (inactive).

Q: And the growth inhibition [4]?
A: Its growth inhibition is 100% (active).

Q: And the outcome [5]?
A: Its outcome is “inactive”.

Q: What about the outcome [6] of the same compound?
A: Its outcome is “inactive”.

Q: And the outcome [7]?
A: Its outcome is “inactive”.

Q: What about the outcome [8] of the same compound?
A: The outcome was “inactive”.

Q: Which growth inhibition [1] does the source give for COc1ccc(C2C(C(=O)Nc3cc(OC)c(OC)c(OC)c3)c3cc(OC)c(OC)cc3C(=O)N2C)cc1 (configuration not stated) here?
A: Its growth inhibition is 100% (active).

Q: What about the inhibition [2] of the same compound?
A: Its inhibition is 9% (inactive).

Q: What about the inhibition [3] of the same compound?
A: Its inhibition is 2% (inactive).

Q: What about the growth inhibition [4] of the same compound?
A: The growth inhibition was 98% (active).

Q: And the outcome [5]?
A: The outcome was “inactive”.

Q: And the outcome [6]?
A: Its outcome is “inactive”.

Q: And the outcome [7]?
A: The outcome was “inactive”.

Q: And the outcome [8]?
A: Its outcome is “inactive”.

Q: For COc1ccc2nccc(NN=Cc3ccccc3Cl)c2c1, which growth inhibition [1] is on record?
A: Its growth inhibition is 99% (active).

Q: And the inhibition [2]?
A: Its inhibition is 29% (inactive).

Q: And the inhibition [3]?
A: The inhibition was -4% (inactive).

Q: What about the growth inhibition [4] of the same compound?
A: Its growth inhibition is 100% (active).

Q: And the outcome [5]?
A: The outcome was “inactive”.

Q: What about the outcome [6] of the same compound?
A: The outcome was “inactive”.

Q: And the outcome [7]?
A: The outcome was “inactive”.

Q: What about the outcome [8] of the same compound?
A: Its outcome is “inactive”.

Q: With CCOc1ccccc1C=CC(=O)Nc1ccc2nc(N3CCN(C)CC3)cc(C)c2c1 as the compound, how does the growth inhibition [1] read?
A: The growth inhibition was 91% (active).

Q: What about the inhibition [2] of the same compound?
A: Its inhibition is 16% (inactive).

Q: What about the inhibition [3] of the same compound?
A: Its inhibition is -1% (inactive).

Q: What about the growth inhibition [4] of the same compound?
A: Its growth inhibition is 102% (active).

Q: And the outcome [5]?
A: The outcome was “inactive”.

Q: What about the outcome [6] of the same compound?
A: Its outcome is “inactive”.

Q: What about the outcome [7] of the same compound?
A: Its outcome is “inactive”.

Q: What about the outcome [8] of the same compound?
A: Its outcome is “inactive”.
